# FMDV inh – High Throughput Screening for Foot and Mouth Disease Virus Antivirals. FMDV antiviral cell-based qHTS. Potency, µM (titrated, usually from 57.9 µM), for the others: at the highest dose activity change, negative = inhibition, usual class: inhibitors. actives 1.2% (n = 410,000); calls by dose curve; tested in HEK293T cells; note: read-out not given here; nearly all actives have a fitted effect of over 45% in size
# FBPA Giardia inh – qHTS Assay for Inhibitors of Fructose-1,6-bisphosphate Aldolase from Giardia Lamblia; A8B2U2; purified Giardia FBPA; Potency, µM (top dose mostly 59.6 µM), for the others: at the highest dose activity, negative = inhibition, actives largely listed as inhibitors; actives 0.71% (n = 290,000); AID 2451, 2010; active = well fitted inhibition curve with a large enough effect; inconclusive = small, poorly fitted or top-dose-only effect, or effect the other way; note: nearly all actives have a fitted effect of over 55% in size
# Target sequence (A8B2U2 whole entry, looked up): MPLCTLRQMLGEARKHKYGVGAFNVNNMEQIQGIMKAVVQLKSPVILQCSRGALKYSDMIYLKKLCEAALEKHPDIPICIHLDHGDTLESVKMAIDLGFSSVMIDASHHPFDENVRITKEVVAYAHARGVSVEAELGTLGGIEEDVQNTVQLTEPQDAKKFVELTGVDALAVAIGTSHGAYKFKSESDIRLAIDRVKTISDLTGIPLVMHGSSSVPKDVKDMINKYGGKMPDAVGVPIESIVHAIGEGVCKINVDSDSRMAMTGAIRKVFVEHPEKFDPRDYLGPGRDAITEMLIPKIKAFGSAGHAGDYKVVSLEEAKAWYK
#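 Giardia FBPA (40 nM reagent) was preincubated 10 min at RT with compound (up to 57.5 uM final), then substrate plus GAPDH/TPI/NAD/arsenate coupling system with diaphorase/resazurin was added; resorufin fluorescence (525/598 nm) was read after 20 min.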
# VACV Venus inh – qHTS for Stage-Specific Inhibitors of Vaccinia Orthopoxvirus: Venus Reporter Primary qHTS; Potency, µM (titrated, usually from 36.5 µM), for inactives: at the highest dose activity change, negative = inhibition, most hits filed as inhibitors; actives 0.46% (n = 330,000); Vaccinia virus Venus reporter expression, fluorescence; calls by dose curve; tested in A549 cells; note: nearly all actives have a fitted effect of over 30% in size
# VACV mCherry inh – qHTS for Stage-Specific Inhibitors of Vaccinia Orthopoxvirus: mCherry Reporter Primary qHTS | Potency, µM (titrated, usually from 36.5 µM), for the others: at the highest dose activity change, negative = inhibition, hits mostly inhibitors | actives 0.63% (n = 310,000) | AID 720579, 2013 | Vaccinia virus mCherry reporter infection, fluorescence; calls by dose curve; tested in A549 cells; note: nearly all actives have a fitted effect of over 35% in size
# Active calls of the source: *; i = inactive; ? = inconclusive; / = no result shown; [ ] = remark or other dose. In the library only some 2.2% were active in any assay of this set; here they are far more common. % is set by controls: 0 for no effect and ±100 for the full control effect; potency is the fitted concentration of half-maximal effect.
SMILES,FMDV inh,FBPA Giardia inh,VACV Venus inh,VACV mCherry inh
O=C(c1cc(-c2ccc(Br)cc2)nc2ccccc12)N1CCN(c2ccccc2O)CC1,-14.4%,/,?,14.1µM*
Cc1ccc(CNC(=O)c2c(Nc3ccccc3C)sc(C(=O)c3ccc(F)cc3)c2N)cc1,-13.3%,/,?,11.2µM*
COC(=O)C1=C(O)/C(=C\c2cc(C)n(-c3ccccc3C)c2C)N=C1C,/,7.06µM*,-8.7%,0.0%
COc1ccc(CNc2nc(NCc3ccc(OC)cc3)c3ncn(C4CCCCC4)c3n2)cc1,/,-5.5%,/,/
CCOC(=O)c1ccc(NC(=O)CSc2nc3cccnc3n2C)cc1,15.8µM*,-0.7%,?,?
CN(C)S(=O)(=O)c1cccc(NC(=O)c2ccc(S(=O)(=O)N3CCCCC3)cc2)c1,-29.1%,/,-26.7%,?
NC(Cc1ccc(C(F)(F)F)cc1)c1csc(Nc2ncccn2)n1 (configuration not stated),-26.5%,/,-13.9%,-1.2%
Cn1nnnc1Sc1ncnc2scc(-c3ccc(C#N)cc3)c12,28.2µM*,/,/,/
COc1ccccc1N1CCN(c2nc(CNC(=O)c3ccccc3F)nc3ccccc23)CC1,0.3%,/,6.5%,-15.4%
Cc1ccc(C)c(C(=O)CSc2nnnn2C(C)C)c1,32.1%,-4.6%,/,/
CC(=O)Oc1ccc(C(=O)COC(=O)CNC(=O)COc2ccccc2C)cc1,/,/,-15.7%,7.3%
CN1CCN(C(=O)CN(c2ccccc2)S(=O)(=O)N(C)C)CC1,1.1%,1.3%,-12.4%,-9.9%
COC(=O)c1ccc(NC(=O)COc2ccccc2C(=O)Nc2ccccc2)cc1,/,/,-20.2%,-14.0%
CCC1CN(C(=O)N2CCC(C(=O)NCCc3cc(OC)ccc3OC)CC2)c2ccccc2O1 (configuration not stated),?,/,-11.3%,4.8%
Cc1ccccc1CN1CCc2nnc(C(C)NC(=O)c3cc(F)ccc3F)n2CC1 (configuration not stated),-7.8%,/,-0.2%,i
O=C(Nc1nnc(CCc2ccccc2)s1)C1CCN(C(=O)c2ccco2)CC1,/,/,-9.0%,-13.7%
COc1cc2nc(NC3CCN(C)CC3)nc(NC3CCN(C)CC3)c2cc1OC,/,/,-19.6%,-7.2%
Cc1ncc2c(c1CNC(=O)/C=C/c1cccs1)CCN(C(=O)c1cc(C(C)C)on1)C2,-8.8%,/,6.4%,-0.8%
Cc1nn(Cc2cccc(F)c2)c(C)c1NC(=O)c1ccc(COc2ccccc2Cl)cc1,?,-1.9%,12.6µM*,11.2µM*
C/C(=N\NC(=S)Nc1cc(S(=O)(=O)N2CCOCC2)ccc1Cl)c1ccccc1F,12.6µM*,6.5%,-26.6%,-36.8%
Cc1c(C(=O)NCCCc2ccncc2)cnn1-c1ncc2c(n1)-c1ccccc1CC2,-9.5%,/,?,-1.8%
CCN1/C(=C/c2ccc3cccc(C)c3[n+]2CC)Sc2ccccc21,7.94µM*,6.7%,/,/
COc1cc(OC)c(N(C)S(=O)(=O)c2cccc(C(=O)OCC(=O)c3c[nH]c4ccccc34)c2)cc1Cl,8.91µM*,-13.0%,-24.8%,-25.1%
Cc1nc(C)c(-c2csc(Nc3ccc(O)cc3C)n2)s1,15.7%,1.3%,?,1.12µM*
CSCCC(NS(=O)(=O)c1ccc(Cl)cc1)C(=O)OCC(=O)c1c(C)[nH]c2ccccc12 (configuration not stated),35.5µM*,-11.6%,?,?
SMILES,FMDV inh,FBPA Giardia inh,VACV Venus inh,VACV mCherry inh
Cc1c(C(=O)c2ccc(F)cc2)c2ccccn2c1CCc1ccccn1,39.8µM*,-21.4%,-25.6%,i
CN(Cc1ccc2c(c1)OCCO2)C(=O)CSc1ncnc2sccc12,39.8µM*,/,-21.8%,-0.3%
COc1ccc([N+](=O)[O-])c(S(=O)(=O)c2ccccc2)n1,31.6µM*,-12.3%,11.2µM*,11.2µM*
COc1ccc2c(c1)c1c(c(=O)n(-c3cccc(C)c3)c(=O)n1Cc1cccc(Cl)c1)n2C,-4.1%,/,-12.3%,-11.0%
CCOC(=O)c1[nH]c2ccc(F)cc2c1NC(=O)CN1CCN(C/C=C/c2ccccc2)CC1,31.6µM*,-0.1%,?,/
CCN1C(=O)c2ccc(C(=O)Nc3cccc(C(=O)O)c3)cc2C1=O,14.1µM*,12.7%,-1.8%,-6.4%
CCc1ccc(NC(=O)C2CCCN(S(=O)(=O)c3ccc4c(c3)CC(C)N4C(C)=O)C2)cc1 (configuration not stated),-1.7%,-2.3%,?,?
CCN1CCCC1CNCc1cc2c(OC)c(OC)c(OC)cc2nc1N(C)C (configuration not stated),-14.8%,/,11.0%,-8.0%
CC(C)(C)C(=O)Nc1ccc(S(=O)(=O)NC2=NCCCCC2)cc1,-11.6%,/,/,/
CCN(CC(=O)Nc1ccccc1C(F)(F)F)C(=O)CCS(=O)(=O)c1ccc(Cl)cc1,-3.2%,/,-28.3%,?
C1=Cc2ccccc2/C1=C\c1cc[cH-]c1.[Fe+2].c1cc[cH-]c1,/,/,5.6%,-12.1%
CCOc1ccc(Sc2cc(C(=O)NCCc3ccc(OC)c(OC)c3)c3ccccc3n2)cc1,14.1µM*,/,?,?
O=C(Nc1nc(-c2ccc(S(=O)(=O)N3CCOCC3)cc2)cs1)c1ccccc1,14.1µM*,/,-20.7%,-21.2%
O=c1cc[nH]c(=S)[nH]1,?,15.8µM*,-8.2%,-11.5%
Clc1ccc2c(c1)-n1cc(-c3ccccc3)nc1CO2,18.7%,/,-7.0%,-7.7%
Cc1cc(-c2cc(F)cc3c2OC(CNC(=O)CCn2cncn2)C3)ccc1F (configuration not stated),-7.4%,/,-0.6%,-13.7%
CCOC(=O)c1cc([N+](=O)[O-])cc([N+](=O)[O-])c1Sc1ncnc2nc[nH]c12,22.4µM*,/,-18.6%,?
CCCCn1cnc2c(SCc3ccc([N+](=O)[O-])cc3)nc(N)nc21,-14.4%,/,?,3.98µM*
COc1c(-c2ccc(O)cc2)oc2cc(O)cc(O)c2c1=O,-0.7%,4.1%,?,20µM*
COc1ccc(OC)c(CN2C[C@H](Sc3ccc(F)cc3)C[C@H]2C(=O)N(C)C)c1,-7.2%,/,-10.7%,-18.4%
Cc1ccc(-c2nc3c(=O)n(C)c(=O)nc-3n(C)n2)cc1,/,/,0.891µM*,2.82µM*
COc1cccc(-c2nc(NC(C)C)c3ccccc3n2)c1O,?,-10.2%,/,/
C[C@@H]1CCCCO[C@@H](CN(C)CC2CCCCC2)[C@@H](C)CN([C@H](C)CO)C(=O)c2cc(NS(=O)(=O)c3ccc(Cl)cc3)ccc2O1,-4.6%,/,10µM*,?
COc1cccc(-c2cc3c(c(OC)c2)OCCN(Cc2ccccc2O)C3)n1,-15.0%,/,-8.9%,i
COc1ccc(Nc2nc(N3CCCC3)nc3ccccc23)c(OC)c1,/,6.9%,11.2µM*,?
COc1cccc(C(=O)/C=C/c2ccc(N3CCCCC3)c([N+](=O)[O-])c2)c1,?,0.3%,?,?
O=C(O)CN(CC(=O)O)CC1=CC2C(=CC1=O)Oc1cc(O)c(CN(CC(=O)O)CC(=O)O)cc1C21OC(=O)c2ccccc21 (configuration not stated),-1.3%,/,i,45.5%

# Bioassay records: PubChem, National Center for Advancing Translational Sciences (NCATS)
